The list is not random: actives were taken first. Their share in the collection is about 6%.
D3 ag – activates the human D3 dopamine receptor | P35462 | D3R DiscoveRx beta-arrestin cells, luminescence, 90 min | max activation, % | 0.58% of 410,000 active | AID 652048; in the data active = max activation above about 30%; also: 0% is about no effect
Target sequence (P35462 whole entry, looked up): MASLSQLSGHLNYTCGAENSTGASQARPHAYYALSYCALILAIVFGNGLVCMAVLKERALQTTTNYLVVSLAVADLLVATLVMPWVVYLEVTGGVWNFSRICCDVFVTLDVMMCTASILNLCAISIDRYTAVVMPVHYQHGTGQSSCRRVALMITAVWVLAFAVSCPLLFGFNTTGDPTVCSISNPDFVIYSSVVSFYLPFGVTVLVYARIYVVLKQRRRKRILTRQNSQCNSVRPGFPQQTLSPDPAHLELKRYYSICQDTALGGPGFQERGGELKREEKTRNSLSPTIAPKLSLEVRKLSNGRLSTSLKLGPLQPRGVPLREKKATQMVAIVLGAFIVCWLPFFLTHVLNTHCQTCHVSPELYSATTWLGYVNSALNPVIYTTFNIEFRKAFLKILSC
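Agonist mode: compounds and dopamine controls were applied to plated cells for 90 min at 37 degrees C after an overnight attachment at 1500 cells/well. Luminescent read-out followed 30 - 60 minutes at room temperature with DiscoveRx detection reagent.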
D1 agonist – activates the human D1 dopamine receptor; AID 504660; HEK293 T-REx D1 cells, calcium flux, agonist mode; 1% of 360,000 active; activation, % at 2 µM; in the data active = activation above about 30%; also: 0% is about no effect
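Inducible HEK293 T-REx D1 cells, force-coupled to calcium signalling, were plated at 4000 cells/well with tetracycline and held overnight at 30 C. After no-wash calcium dye loading, compound-evoked calcium rise over 180 s flagged agonists.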
D3 antag – antagonists of human D3 dopamine receptor; P35462; D3R cells, DiscoveRx beta-arrestin luminescence, antagonist mode; stronger effect = lower value; max response, negative = inhibition, %; 2.5% of 360,000 active; AID 652054; in the data active = max response below about -50%; also: % is scaled to controls: 0 for no effect and ±100 for the full control effect
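Cells plated overnight at 1500 cells/well, then exposed to library compounds with dopamine controls for 90 minutes at 37 degrees C. DiscoveRx reagent added for 30–60 minutes at room temperature; luminescence read, quantitative HTS format.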
D1 potentiator – potentiators of human D1 dopamine receptor; 0.036% of 360,000 active; potentiation, % at 10 µM; AID 504651; HEK293 TREx D1 cells, calcium flux, dopamine EC20 potentiation; in the data active = potentiation above about 30%; also: 0% is about no effect
D1 antag – human D1 dopamine receptor antagonism. AID 504652. HEK293 TREx D1 cells, calcium flux, dopamine EC80; stronger effect = lower value. 3.2% of 360,000 active. P21728. activity change, negative = inhibition, % at 10 µM; in the data active = activity change below about -30%; also: % is scaled to controls: 0 for no effect and ±100 for the full control effect
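HEK293 T-REx cells expressing inducible, force-coupled D1 receptor; no-wash Ca dye, 30–90 min RT. Cmpd → 180 s read at 1 Hz → EC80 DA → 180 s read.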
* = called active by the depositor; ! = repeats disagree.

What do the screens show for `Fc1cc(F)c(C2SCCN2C(=S)Nc2cccc(C(F)(F)F)c2)c(F)c1` (configuration not stated)?
D3 ag: -8; D1 agonist: 77*; D3 antag: -20; D1 potentiator: -4; D1 antag: 0

How did COc1ccc(-c2cc3ccc(O)c(CN4CCOCC4)c3oc2=O)cc1OC do in these assays?
D3 ag: 5; D1 agonist: 7; D1 potentiator: -1; D1 antag: 4

What do the screens show for `CC(C)(C)C1CCC(OCC(O)CN2CCN(c3ccccn3)CC2)CC1` (configuration not stated)?
D3 ag: 65*; D1 agonist: 5; D3 antag: -4; D1 potentiator: -2; D1 antag: -3

How did CCN(CC)C(=O)c1cccc(NC(=O)c2ccc3c(=O)n4c(nc3c2)CCC4)c1 do in these assays?
D3 ag: -6; D1 agonist: 1; D3 antag: 7; D1 potentiator: -7; D1 antag: -40*

How did CCOCCCNCc1cc(Cl)ccc1OCC do in these assays?
D3 ag: -4; D1 agonist: 2; D3 antag: 0; D1 potentiator: 5; D1 antag: 10

What do the screens show for `COc1ccc(/C=C2\OC(=S)N(C)C2=O)cc1`?
D3 ag: 6; D1 agonist: 2; D3 antag: 11; D1 potentiator: -6; D1 antag: 9

How did CCCCNCCOCCOc1ccccc1-c1ccccc1 do in these assays?
D3 ag: -6; D1 agonist: 21; D3 antag: -87*; D1 potentiator: -5; D1 antag: -27

Results for O=C(COc1ccccc1)Nc1c(C(=O)N2CCN(c3ccc(F)cc3)CC2)oc2ccccc12 ?
D3 ag: 2; D1 agonist: 5; D1 potentiator: -10; D1 antag: -31*

Results for CCOc1ccccc1C(=O)N[C@H](C(=O)Nc1nc2c(s1)CCCC2)C(C)C ?
D3 ag: -16; D1 agonist: 4; D3 antag: -74*; D1 potentiator: 2; D1 antag: 21

Results for COc1ccccc1NC1=C(C)C(=O)CC1 ?
D3 ag: -2; D1 agonist: -3; D3 antag: 5; D1 potentiator: 0; D1 antag: 1

How did COc1ccc(-c2noc(CC(=O)Nc3cc(OC)ccc3OC)n2)cc1 do in these assays?
D3 ag: -7; D1 agonist: 3; D1 potentiator: -2; D1 antag: -6

What do the screens show for `Clc1ccccc1N1CCN(Cc2ccc(Br)o2)CC1`?
D3 ag: -31; D3 antag: -60*

How did NC(CS)C(=O)O (configuration not stated) do in these assays?
D3 ag: -3

Results for CS(=O)(=O)c1ncc(Cl)c(C(=O)N(Cc2ccc(Cl)cc2)Cc2ccco2)n1 ?
D3 ag: -29; D1 agonist: 0; D1 potentiator: -3; D1 antag: -63*

How did CCOC(=O)c1c(C)[nH]c(CCC(=O)Nc2ccc(C)c(F)c2)c1C do in these assays?
D3 ag: 3; D1 agonist: 2; D1 potentiator: -4; D1 antag: -24

Results for O=C(Nc1ccc(Cl)c([N+](=O)[O-])c1)c1ccc(NCCCN2CCOCC2)c([N+](=O)[O-])c1 ?
D3 ag: -8; D1 agonist: 16; D3 antag: 10; D1 potentiator: 29; D1 antag: 14

How did N#Cc1cc2c(nc1SCC(=O)Nc1sc3c(c1C#N)CCC3)CCCCCC2 do in these assays?
D3 ag: -1; D1 agonist: 4; D3 antag: -2; D1 potentiator: -3; D1 antag: 12

What do the screens show for `Cc1cccc(OCC(=O)Nc2ccccc2C(=O)OCc2cc(=O)n3ccsc3n2)c1`?
D3 ag: -4; D1 agonist: -1; D1 potentiator: 0; D1 antag: 0

How did Cc1cc2ccccc2n1CCNC(=O)c1ccc(S(=O)(=O)N2CCCCC2)cc1 do in these assays?
D3 ag: 2; D1 agonist: 61*; D3 antag: 8; D1 potentiator: 3; D1 antag: 28

Results for COc1ccc(-c2nc3c(c(SCC(=O)N4CCCCC4)n2)Cc2c(CO)cnc(C)c2O3)cc1 ?
D3 ag: -16; D1 agonist: 2; D1 potentiator: -6; D1 antag: 4
